The list is not random: actives were taken first. Their share in the collection is about 11%.
ALDH1A1 block = qHTS Assay for Inhibitors of Aldehyde Dehydrogenase 1 (ALDH1A1); Potency, µM (doses to about 75.3 µM), for the others: at the highest dose activity, negative = inhibition, actives largely listed as inhibitors; Aldehyde dehydrogenase 1A1 (Homo sapiens), P00352; 7.3% of 220,000 active; Purified ALDH1A1, NADH fluorescence, propionaldehyde substrate; AID 1030, 2008;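 also: potency is read from the fitted curve at half-maximal effect; plate controls were no enzyme wells and a reference inhibitor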
Target sequence (P00352 whole entry, looked up): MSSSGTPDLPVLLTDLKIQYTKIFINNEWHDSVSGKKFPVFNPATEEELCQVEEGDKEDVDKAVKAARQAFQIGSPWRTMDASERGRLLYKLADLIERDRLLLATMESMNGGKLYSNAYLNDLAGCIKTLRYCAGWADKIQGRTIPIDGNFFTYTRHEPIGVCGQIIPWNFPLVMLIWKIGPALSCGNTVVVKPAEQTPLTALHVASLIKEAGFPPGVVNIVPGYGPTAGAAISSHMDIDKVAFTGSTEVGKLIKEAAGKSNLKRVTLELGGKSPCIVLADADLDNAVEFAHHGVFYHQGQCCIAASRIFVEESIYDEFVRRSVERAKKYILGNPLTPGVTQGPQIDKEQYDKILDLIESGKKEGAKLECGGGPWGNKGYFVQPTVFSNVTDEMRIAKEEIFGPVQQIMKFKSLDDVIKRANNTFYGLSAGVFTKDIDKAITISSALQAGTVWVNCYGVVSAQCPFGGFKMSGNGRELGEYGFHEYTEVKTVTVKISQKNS
PNC assembly inh = High Content Assay for Compounds that inhibit the Assembly of the Perinucleolar Compartment; PC3M PTB-GFP, PNC prevalence imaging, 16 h; hits give low values; activity change (PNC), negative = inhibition, % at 10 µM; 3.1% of 140,000 active; AID 2417, 2010;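 active = readout at or below -70, meaning at least 70% loss of cells showing the perinucleolar compartment, a nuclear body marking cancer cells; inconclusive = readout between -30 and a set limit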;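 also: plate controls were DMSO wells for no effect and camptothecin positive control wells for full effect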
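Compounds are pinned in duplicate onto adhered PC3M cells stably expressing GFP-tagged PTB and incubated 16 h at 37 C. Cells are then fixed, nuclei stained with Hoechst, and PNC-positive cells counted.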
HPGD inh = qHTS Assay for Inhibitors of HPGD (15-Hydroxyprostaglandin Dehydrogenase) | 4.3% of 150,000 active | purified HPGD, NADH fluorescence kinetic, PGE2 substrate | 15-hydroxyprostaglandin dehydrogenase [NAD(+)] (Homo sapiens), P15428 | Potency, µM, without a hit: at the highest dose activity change, negative = inhibition, hits mostly inhibitors; also: potency is read from the fitted curve at half-maximal effect
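20 nM HPGD preincubated 15 min at room temperature with compound in 50 mM Tris-HCl pH 8, 0.01% Tween 20. Started with 1 mM NAD+ and 30 uM prostaglandin E2; NADH fluorescence (360/450 nm) read 5 times over 30-s intervals, last minus first.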
* marks the source's active call; other numbers are inactive results; [ ] = remark or other dose. Unless noted, calls follow the shape of the dose curve; as a rule, active = well fitted inhibition curve with a large enough effect (not every such curve was filed as active); inconclusive = small, poorly fitted or top-dose-only effect, or another doubt; inactive = no such curve, though single readings can be large or run the other way. Unless noted, % is scaled to controls: 0 for no effect and ±100 for the full control effect.

Screening CC(=O)Oc1ccc2ccccc2c1C(NC(=O)Cc1ccccc1)c1ccc(Cl)cc1 (configuration not stated) returned ALDH1A1 block 5%, PNC assembly inh 15 and HPGD inh -10%.
Screening COc1ccc(N2C(=O)CC(Sc3ncccc3C(=O)O)C2=O)cc1 (configuration not stated) returned ALDH1A1 block inconclusive, PNC assembly inh -3 and HPGD inh -4%.
`CCOC(=O)/C=C/C(=O)Nc1ccc(Oc2ccccc2)cc1` gave ALDH1A1 block 25µM*.
O=C(Nc1nnc(SCc2ccc(F)cc2)s1)C1CC(=O)N(c2ccc3c(c2)OCCO3)C1 (configuration not stated) was read as ALDH1A1 block -12%, PNC assembly inh inconclusive and HPGD inh inconclusive.
O=[N+]([O-])c1ccc2nc(-c3ccccc3)[nH]c2c1 was read as ALDH1A1 block 8%, PNC assembly inh inconclusive and HPGD inh -4%.
`CCCNC(=O)COc1ncnc2sccc12` gave ALDH1A1 block -3%.
O=Cc1c(N2CCOCC2)nc2ccccn2c1=O was read as ALDH1A1 block -2%.
For Cc1ccc(S(=O)(=O)N2CCC(C(=O)NCc3ccncc3)CC2)cc1 the results were ALDH1A1 block 1%, PNC assembly inh 12 and HPGD inh -8%.
For CCOC(=O)c1c(/N=C/c2cc(OC)cc([N+](=O)[O-])c2O)sc(C)c1C the results were ALDH1A1 block 32µM*, PNC assembly inh -7 and HPGD inh -14%.
Cc1ccccc1C(=O)NNc1ccc(-c2csnn2)cc1 was read as ALDH1A1 block -1%.
N#Cc1ccc(N/N=C/c2ccccc2)c([N+](=O)[O-])c1 was read as ALDH1A1 block 7%.
O=C(CSc1nc2ccccc2c(=O)n1-c1ccccc1)N1CCCC1 was read as ALDH1A1 block inconclusive, PNC assembly inh -26 and HPGD inh -19%.
For S=c1nc(-c2csc3c2CCCC3)[nH][nH]1 the results were ALDH1A1 block 11µM*.
For O=C(COC(=O)C1=COCCO1)Nc1ccc(OC(F)F)cc1 the results were ALDH1A1 block -5%.
OCC1OC(C#Cc2ccccc2)C=CC1OCc1ccccc1 (configuration not stated) was read as ALDH1A1 block 6%[13.5 µM].
Screening CCCCCC(=O)N1CCN(CCN=CC2=C(O)CC(c3ccc(OC)cc3)CC2=O)CC1 (configuration not stated) returned ALDH1A1 block inconclusive, PNC assembly inh 20 and HPGD inh -17%.
Screening COc1ccccc1-n1nnnc1SCc1cc2c(cc1Br)OCO2 returned ALDH1A1 block 4.5µM*, PNC assembly inh -27 and HPGD inh inconclusive.
For CN1C=C(C(F)(F)F)C=C/C1=C(\C#N)c1nnc2n1CCCCC2 the results were ALDH1A1 block -6%, PNC assembly inh 4 and HPGD inh -10%.
Screening COc1ccc(NC(=O)CCN2CCN(S(=O)(=O)c3cc(Cl)ccc3Cl)CC2)cc1 returned ALDH1A1 block -1%, PNC assembly inh 42 and HPGD inh -11%.
CCOC(=O)c1c(SC)nc(SC)c2c1CCC2 was read as ALDH1A1 block 0%, PNC assembly inh 10 and HPGD inh -4%.
`CCOc1ccc(OCc2ccc(C(=O)OCc3ccccn3)o2)cc1` gave ALDH1A1 block inconclusive, PNC assembly inh -13 and HPGD inh 25µM*.
Screening Cn1c(-c2ccc(N)cc2)nc2ccccc21 returned ALDH1A1 block inconclusive and PNC assembly inh 11.
Cc1cc(C(=O)O)ccc1N/C=C1\CCCC(C)C1=O (configuration not stated) was read as ALDH1A1 block -13%, PNC assembly inh -5 and HPGD inh -12%.
For Cc1ccc(COc2ccsc2C(=O)NNC(N)=S)cc1 the results were ALDH1A1 block 3%.
O=C1NC2=C(C(=O)c3ccccc32)C(c2ccccc2)N1 (configuration not stated) was read as ALDH1A1 block 16µM*, PNC assembly inh -11 and HPGD inh -24%.
Screening CC(=O)Nc1ccc(N(C(=O)CNC(=O)c2cccs2)C(C(=O)NC(C)(C)C)c2ccccc2)cc1 (configuration not stated) returned ALDH1A1 block 3%.
O=C(NCC1CCCO1)C1CCN(S(=O)(=O)Cc2ccccc2)CC1 (configuration not stated) was read as ALDH1A1 block 10%, PNC assembly inh -108* and HPGD inh 2%.
`CCn1c(SCC(=O)NCCc2ccccc2)nnc1-c1cccs1` gave ALDH1A1 block -5%, PNC assembly inh 33 and HPGD inh 28µM*.
Screening O=C(NC(=S)Nc1ccc(S(=O)(=O)N2CCCC2)cc1)C1CC1 returned ALDH1A1 block 20µM*.
Screening C[C@@H](NCCc1ccc(O)cc1)[C@@H](O)c1ccc(O)cc1 returned ALDH1A1 block -6% and HPGD inh -15%.
CC1(C)NC(=O)N(CCCCOc2cccc(C(F)(F)F)c2)C1=O was read as ALDH1A1 block 4%, PNC assembly inh inconclusive and HPGD inh -14%.
`O=C(c1cc2nc(-c3ccc(F)cc3)cc(C(F)(F)F)n2n1)N1CCCC1` gave ALDH1A1 block 6%, PNC assembly inh -3 and HPGD inh 3.5µM*.
`Cc1ccc(NCC(=O)N/N=C/c2cc3ccccc3nc2Cl)cc1` gave ALDH1A1 block 10µM*, PNC assembly inh -13 and HPGD inh -14%.
`CCCCn1c(CCn2nc(C)c(Br)c2C)n[nH]c1=S` gave ALDH1A1 block -10%, PNC assembly inh -12 and HPGD inh 22µM*.
Screening O=C(Nc1nccs1)c1ccc(Br)o1 returned ALDH1A1 block inconclusive, PNC assembly inh -100* and HPGD inh 25µM*.
For C=CCN1C(=O)C(Cc2ccc(Br)cc2)S/C1=N\N=C\c1ccco1 (configuration not stated) the results were ALDH1A1 block inconclusive, PNC assembly inh -27 and HPGD inh -3%.
`COc1ccc(OC)c2sc(NC(=O)CCSc3ccccc3)nc12` gave ALDH1A1 block -10%, PNC assembly inh -88* and HPGD inh inconclusive.
`Cc1sc(NC(=O)CSc2nnc(-c3ccc(F)cc3)o2)c(C#N)c1C` gave ALDH1A1 block -9%, PNC assembly inh -9 and HPGD inh -9%.
Screening COc1cc(/C=C(\C#N)C(=O)c2c[nH]c3ccccc23)cc(OC)c1O returned ALDH1A1 block 8%.
